The values that follow come from PubChem BioAssay (NCATS).

Test [1] can be described thus: qHTS of pediatric cancer cell lines to identify multiple opportunities for drug repurposing: Primary screen for RD cells (AID 1347104). Also: nearly all actives have a fitted effect of over 55% in size. A digest of the protocol: (§1)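 CRCs from 8- or 11-point titrations (lowest final 0.59 nM NPC, 0.78 nM MIPE). Cell viability: CellTiter-Glo after 48 h incubation, 15 min room-temperature development, luminescence imaging.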
In general terms: Quantitative high-throughput screening tests each substance at several concentrations.

Test [2] in a line: qHTS of pediatric cancer cell lines to identify multiple opportunities for drug repurposing: Primary screen for MG 63 (6-TG R) cells (AID 1347105). Also: nearly all actives have a fitted effect of over 50% in size. In a few lines:
as §1

Test [3] can be described thus: qHTS of pediatric cancer cell lines to identify multiple opportunities for drug repurposing: Primary screen for control Hh wild type fibroblast cells (AID 1347106). Also: nearly all actives have a fitted effect of over 55% in size. In a few lines: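 Cells (500-1,000/well) in growth media were settled 5 h at 37 degrees C, then given compounds for 48 h. Viability was read as CellTiter-Glo luminescence. Primary runs used MIPE at 11 points (0.78 nM-46 µM) and NPC at 8 points (0.59 nM-46 µM); follow-ups used 11 points.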

Test [4] is described as follows: qHTS of pediatric cancer cell lines to identify multiple opportunities for drug repurposing: Primary screen for Rh30 cells (AID 1347107). Also: nearly all actives have a fitted effect of over 75% in size. A digest of the protocol:
(§2)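 Viability after 48 h compound treatment at 37C, 500-1,000 cells/well, read as ATP luminescence with CellTiter-Glo. Primary screens used 11-point (MIPE, 0.78 nM-46 µM) or 8-point (NPC, 0.59 nM-46 µM) final concentrations; follow-up screens used 11-point dilutions.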

Test [5] is described as follows: qHTS of pediatric cancer cell lines to identify multiple opportunities for drug repurposing: Primary screen for Rh41 cells (AID 1347108). Also: nearly all actives have a fitted effect of over 70% in size. In a few lines:
as §1

Test [6] is described as follows: qHTS of pediatric cancer cell lines to identify multiple opportunities for drug repurposing: Confirmatory screen for NB1643 cells (AID 1347109). Also: nearly all actives have a fitted effect of over 45% in size. In a few lines:
as §2

Test [7] can be described thus: qHTS of pediatric cancer cell lines to identify multiple opportunities for drug repurposing: Confirmatory screen for A673 cells (AID 1347110). Also: nearly all actives have a fitted effect of over 65% in size. In a few lines: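 Concentration-response curves came straight from titrations: 11 points (0.78 nM to 46 µM) for MIPE and several concentrations (0.59 nM to 46 µM) for NPC in primary, 11 points in follow-up. Readout: ATP luminescence at 48 h.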

A short description of test [8]: qHTS of pediatric cancer cell lines to identify multiple opportunities for drug repurposing: Confirmatory screen for SK-N-MC cells (AID 1347111).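 Also: cells exposed to compound for 48 h before the readout; nearly all actives have a fitted effect of over 70% in size.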 A digest of the protocol:
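SK-N-MC cells at 500-1,000 cells/well in growth media were pre-incubated 5 h, then exposed to compounds at 11-point dilutions for 48 h at 37 degrees C, 5% CO2. Viability was read as CellTiter-Glo luminescence.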

The nature of test [9]: qHTS of pediatric cancer cell lines to identify multiple opportunities for drug repurposing: Confirmatory screen for BT-12 cells (AID 1347112). Also: nearly all actives have a fitted effect of over 55% in size. In a few lines:
as §2

Test [10] is described as follows: qHTS of pediatric cancer cell lines to identify multiple opportunities for drug repurposing: Confirmatory screen for DAOY cells (AID 1347114). Also: nearly all actives have a fitted effect of over 65% in size. In a few lines: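 Viability measured as metabolically active cells via CellTiter-Glo luminescence following 48 hours of compound exposure, 11-point dilutions in confirmatory testing. 500-1,000 cells/well plated 5 hours before dosing; controls were DMSO and 2.3 µM bortezomib.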

Results filed as inconclusive are left out. Activity calls are given as the source filed them. Calls follow the shape of the dose curve; as a rule, active = well fitted curve in the direction sought with a large enough effect; inconclusive = small, poorly fitted or top-dose-only effect, or another doubt; inactive = no such curve, though single readings can be large; an effect the other way counts as inactive or inconclusive.
Potency is read from the fitted curve at half-maximal effect.

For `CSCC[C@@H](NC(=O)[C@@H](Cc1ccccc1)NC(=O)CNC(=O)CNC(=O)[C@@H](N)Cc1ccc(O)cc1)C(=O)O`, the Potency result in test [1], in test [2], in test [3], in [4] and in [5] was “inactive” each time.
With `C1CCC(NC2CCCCC2)CC1`, the Potency result in [1], in test [2], in test [3], in test [4] and in test [5] was “inactive” in each case.
In the case of `CCO/N=C(\CC)C1=C(O)CC(c2c(C)cc(C)cc2C)CC1=O` (stereo unspecified), the Potency entry in test [1], in test [2], in test [3], in test [4] and in [5] was “inactive” throughout.
On to `c1ccc2c(CN3CCNCC3)cccc2c1`, for which the Potency entry in test [1], in test [2], in test [3], in [4] and in test [5] was “inactive” throughout.
Take `C[C@]12COC(=O)C[C@@H]1CC[C@@H]1[C@H]2CC[C@@]2(C)[C@H]1CC[C@]2(C)O`: the Potency result in test [1], in [2], in test [3], in test [4] and in test [5] was “inactive” each time.
Take `CCCCCCCCCCCCCCCC[N+](C)(C)C`: the Potency in test [1] is 13.3 µM (active); in test [2], 21.1 µM (active).
As for `Cc1ccc(Cl)c(O)c1`, the Potency result in [1], in test [2], in test [4] and in test [5] was “inactive” each time.
As for `O=S(=O)(O)C(F)(F)C(F)(F)C(F)(F)C(F)(F)C(F)(F)C(F)(F)C(F)(F)C(F)(F)F`, the Potency entry in test [1], in test [2], in test [3], in [4] and in test [5] was “inactive” in each case.
As to `O=S(=O)(O)C(F)(F)C(F)(F)C(F)(F)C(F)(F)F`, the Potency entry in test [1], in [2], in test [4] and in test [5] was “inactive” in each case.
As for `CCN1CCN(C(=O)Cc2ccc(Nc3ncc(F)c(Nc4ccc(C(=O)Nc5ccccc5Cl)cc4)n3)cc2)CC1`, the Potency in [1] was 13.2 µM (active); in [2], 9.35 µM (active); in [4], 23.5 µM (active); in test [5], 18.7 µM (active). In test [3], the Potency entry is “inactive”.
In the case of `O=C(O)C(Cl)Cl`, the Potency entry in test [1], in test [2], in [3], in test [4] and in test [5] was “inactive” in each case.
As to `CCCCOC(=O)c1ccccc1C(=O)OCc1ccccc1`, the Potency result in [1], in test [2], in [3], in [4] and in test [5] was “inactive” throughout.
`O=c1[nH]c2ccc(Cl)cc2c(N[C@@H]2CN3CCC2CC3)c1-c1nc2ccccc2[nH]1`: the Potency is 5.9 µM (active) in test [1]; 0.235 µM (active) in test [2]; 16.6 µM (active) in test [3]; 14.8 µM (active) in test [5]; 1.31 µM (active) in test [6]; 0.261 µM (active) in [7]. Besides, the Potency in test [8] was 0.293 µM (active); in test [9], 13.1 µM (active); in test [10] it was 9.27 µM (active). For the same compound, the Potency result in test [4] is “inactive”.
Consider `CCOC(=O)c1cncn1[C@H](C)c1ccccc1`, for which the Potency entry in test [1], in [2], in test [3] and in [5] was “inactive” each time.
For `OCCCBr`, the Potency entry in test [1], in [2], in test [3], in [4] and in test [5] was “inactive” throughout.
In the case of `O=C(Oc1ccc([N+](=O)[O-])cc1)N1CCC(C(O)(c2ccc3c(c2)OCO3)c2ccc3c(c2)OCO3)CC1`, the Potency result in test [1], in [2], in test [3], in test [4] and in test [5] was “inactive” each time.
For the compound `CCC(=O)O[C@@H]1C=C2CCC3C(CCC4(C)C3CC[C@@H]4OC(=O)CC)C2CC1` (stereo partly specified), the Potency entry in test [1], in [2], in [4] and in test [5] was “inactive” each time.
Turning to `CCCC[N+]1(C)[C@H]2CC(OC(=O)[C@H](CO)c3ccccc3)C[C@H]1[C@H]1O[C@H]12` (stereo partly specified), the Potency result in test [1], in [2], in [4] and in test [5] was “inactive” each time.
With `O=C1C(I)=CC(=C(c2cc(I)c(O)c(I)c2)c2ccccc2C(=O)O)C=C1I`, the Potency result in test [1], in [2], in test [3], in test [4], in [6] and in [9] was “inactive” in each case. Also, the Potency in [7] is 3.69 µM (active).
As to `Nc1ccc(Sc2ccc(N)cc2)cc1`, the Potency entry in test [1], in test [2], in [3], in test [4] and in test [5] was “inactive” each time.
For the compound `CC(C)N[C@@H]1CCn2c(=O)[nH]c3cccc(c32)[C@@H]1O`, the Potency is 3.72 µM (active) in test [1], 11.8 µM (active) in [3], 1.48 µM (active) in test [4] and 18.5 µM (active) in [8]. The Potency entry in test [2], in [6], in [9] and in test [10] was “inactive” in each case.
With `C[C@]12Cc3cn[nH]c3C[C@@H]1CC[C@@H]1[C@H]2CC[C@@]2(C)[C@H]1CC[C@]2(C)O`, the Potency result in [1], in test [2], in [3], in test [5], in [6] and in test [7] was “inactive” throughout.
`CCOCCOC(C)=O`: the Potency entry in test [1], in [2], in [3], in test [4] and in test [5] was “inactive” in each case.
`COCCOCCO`: the Potency result in [1], in test [2], in test [4] and in [5] was “inactive” throughout.
In the case of `CC(C)(C)NC[C@H](O)c1ccc(O)cc1Cl`, the Potency entry in test [1], in [2], in test [4] and in test [5] was “inactive” each time.
For `CC(C)NCC(O)c1ccc([N+](=O)[O-])cc1` (stereo unspecified), the Potency entry in test [1], in test [2], in test [4] and in test [5] was “inactive” each time.
As to `O=[N+]([O-])c1ccc([As](=O)(O)O)cc1`, the Potency result in [1], in [2], in test [4] and in test [5] was “inactive” in each case.
As to `COc1ccc2c(c1)[C@]13CCCCC1C(C2)N(C)CC3` (stereo partly specified), the Potency entry in [1], in [2], in [3], in [4] and in test [5] was “inactive” throughout.
`CC(C)(C)[C@]1(O)C[C@@H]2OC(=O)C[C@@]23C(=O)O[C@@H]2OC(=O)[C@H](O)C213` (stereo partly specified): the Potency result in test [1], in test [2], in test [4] and in test [5] was “inactive” each time.
As for `C=C1C[C@H]2[C@H]3CCC(=O)[C@@]3(C)CC[C@@H]2[C@@]2(C)C=CC(=O)C=C12`, the Potency entry in test [1], in [2] and in test [4] was “inactive” in each case.
